Assay results taken from PubChem BioAssay AID540333 (Southern Research Specialized Biocontainment Screening …, 2011).
The campaign covered roughly 10,000 compounds. About 320 (3.2%) were called active. Many of the other results were omitted from the sample, so actives are more common in it than they were. A number with no mark means an inactive call. Rule as the data show it: active = CPE inhibition mostly above about 9.1% (no sharp cut-off); inactive = mostly below about 7.2%.

Test: Dengue virus cytopathic effect inhibitors, cell-based, CPE readout, HTS (AID 540333)
Details: Dengue virus CPE inhibition in host cells, at 20 µM; active compounds read high

| Structure (SMILES) | CPE inhibition |
| --- | --- |
| COc1ccc(NC(=S)N(CCN(C)C)C(C)c2ccco2)cc1 (configuration not stated) | 1.96% |
| Cc1ccc(-n2c(SCC(=O)NCCN3C(=O)CSC3=O)nnc2-c2cccc(C)c2)cc1 | 0.355% |
| O=C(C1=NN[C@@H]2C(=O)N(c3cccc(C(F)(F)F)c3)C(=O)[C@H]12)C(c1ccccc1)c1ccccc1 | 0.31% |
| CCC(=O)N1N=C(c2ccc(C)o2)CC1c1ccc(Br)cc1 (configuration not stated) | inactive |
| O=C(C[n+]1cc(-c2ccccc2)n2c1CCC2)N1c2ccccc2Sc2ccccc21 | 2.94% |
| Cc1cc(Br)ccc1SCC(=O)OCC(=O)NC(C)c1ccccc1 (configuration not stated) | 0.13% |
| N=C(N)SCc1nc2ccccc2c(=O)n1-c1ccccc1 | inactive |
| C[C@@]12C(=O)Nc3ccc(F)cc3C(=O)N1[C@H]1c3cc(Br)ccc3OC[C@@H]1[C@@H]2c1ccccc1 | 6.78% |
| CSc1n[nH]c2nc3c(c(=O)n12)C1(CCCC1)Cc1ccccc1-3 | inactive |
| CCCCCCCNC(=O)C1(CC2CC(c3cccc(Br)c3)=NO2)CCN(C(=O)Cc2ccc(F)cc2)CC1 (configuration not stated) | 21.7% (active) |
| CC(=O)N1N=C(c2ccccc2)CC1c1cn(Cc2ccccc2)c2ccccc12 (configuration not stated) | 6.58% |
| O=C(NC(=S)NCC1CCCO1)c1cccs1 (configuration not stated) | inactive |
| c1nc(N2CCC3(CC2)OCCO3)c2[nH]cnc2n1 | inactive |
| CCOC(=O)CCCNC(=O)COC(=O)[C@@H]1CCCN1S(=O)(=O)c1ccc(Cl)cc1 | inactive |
| CC(C)OC(=O)/C(=C/c1ccc(Br)cc1)NC(=O)c1ccco1 | inactive |
| CCOC(=O)[C@H]1[C@H]2COc3ccc(OC)cc3[C@@H]2N2C(=O)c3ccc(F)cc3NC(=O)[C@@]12C | inactive |
| CCCCOc1ccc(/C=C/C(=O)OCC(=O)NC(=O)NCC(C)C)cc1OCC | inactive |
| Cc1ccc(NS(=O)(=O)c2ccc(OCC(=O)NCc3ccncc3)cc2)cc1 | 0.315% |
| COc1ccc(CNC(=O)COC(=O)C2CCC(C(C)(C)C)CC2)cc1 (configuration not stated) | 24.9% (active) |
| CCCN1C(=O)/C(=N\OCC(=O)Nc2ccc(C(C)C)cc2)c2ccccc21 | 8.8% |
| CC(C)C(=O)NC(=S)Nc1sc2c(c1C(N)=O)CCCC2 | inactive |
| NNC(=O)CNC(c1ccccc1)c1cc(Br)ccc1NC(=O)c1cccc(Cl)c1 (configuration not stated) | 0.305% |
| COc1cccc(N2C(C(C)=O)=NN(c3ccccc3)C2c2ccc(N3CCOCC3)cc2)c1 (configuration not stated) | 2.42% |
| COC(=O)c1ccccc1NC(=S)N(Cc1ccc2c(c1)OCO2)Cc1cc2ccc(C)cc2[nH]c1=O | 33% (active) |
| CC(NC(=O)/C(C#N)=C/c1cn(-c2ccccc2)nc1-c1ccc(F)cc1)c1ccccc1 (configuration not stated) | 8.04% (active) |

| Structure (SMILES) | CPE inhibition |
| --- | --- |
| O=C(COc1ccccc1-c1ccccc1)NCCN1C(=O)S/C(=C\c2cccnc2)C1=O | 2.91% |
| O=C(OC(C(=O)Nc1ccc(Cl)c(C(F)(F)F)c1)c1ccccc1)C1=COCCO1 (configuration not stated) | 16.4% (active) |
| O=C(NCCc1nc2ccccc2[nH]1)/C(=C/c1ccc2c(c1)OCO2)NC(=O)c1ccccc1 | inactive |
| Cc1ccc(NC(=S)NC(C)CCc2ccccc2)cc1C (configuration not stated) | 19.3% (active) |
| COc1ccc(C2CC(c3ccccc3)=NN2C(=O)CSc2ncccn2)cc1 (configuration not stated) | 0.205% |
| COC(=O)c1sccc1N/N=C/c1cccc(OC)c1O | 2.21% |
| COc1ccc(CNc2nc(-c3ccccc3)nn2C(=O)c2ccc([N+](=O)[O-])cc2)cc1 | inactive |
| Cc1cc(C)n(C(=O)c2ccc([N+](=O)[O-])cc2[N+](=O)[O-])n1 | 0.325% |
| CCOc1ccc(NCc2nnc(SCc3ccc(Cl)cc3)n2-c2ccccc2)cc1 | 15.5% (active) |
| COc1ccc2c(C)cc(Sc3nnnn3-c3ccccc3)nc2c1 | 3.01% |
| CN(CC(=O)Nc1ccc(S(=O)(=O)N2CCCC2)cc1)Cc1cccc(Cl)c1Cl | 9% (active) |
| Cc1cc(/C=N\NC(=O)CC(=O)NC2CCCCC2)c(C)n1-c1cccc(Cl)c1Cl | 22.7% (active) |
| Cc1ccc(NC(=S)NCCc2ccc(S(N)(=O)=O)cc2)cc1C | inactive |
| CCSc1nc2ccccc2n1C(=O)c1ccc(S(=O)(=O)N2CCCCCC2)cc1 | 0.17% |
| CSc1nc(N2CCOCC2)nc2ccc(C)cc12 | 11.8% (active) |
| CC1CCCN(c2ccc(C(=O)NCc3ccc4c(c3)OCO4)cc2[N+](=O)[O-])C1 (configuration not stated) | 0.66% |
| COC(=O)CN1C(=S)N(Cc2ccccc2)C(=O)C1CC(=O)Nc1ccc(OC)cc1 (configuration not stated) | inactive |
| N#C/C(=C\c1cn(Cc2cccc(F)c2)c2ccccc12)C(=O)NCc1ccco1 | 0.23% |
| O=C1CC(N2C(=O)/C(=C/C=C/c3ccccc3)SC2=S)C(=O)N1c1ccccc1 (configuration not stated) | 9.17% (active) |
| O=C(COC(=O)CNS(=O)(=O)c1ccc2ccccc2c1)Nc1ccccc1Sc1ccccc1 | inactive |
| CCOC(=O)NC(NC(=S)Nc1ccccc1OC)C(Cl)(Cl)Cl (configuration not stated) | 1.97% |
| Cc1ccc(NC(=O)CC(C(=O)O)c2ccccc2)cc1 (configuration not stated) | inactive |
| COC(=O)CNC(c1ccccc1)c1cc(Br)ccc1NC(=O)CNC(=O)OCc1ccccc1 (configuration not stated) | 16.5% (active) |
| O=Cc1cc([N+](=O)[O-])ccc1N1CCOCC1 | 0.035% |
| CC(C)NC(=O)/C(C#N)=C/c1cccc(NC(=O)c2ccccc2Cl)c1 | 3.16% |

| Structure (SMILES) | CPE inhibition |
| --- | --- |
| COc1ccc(OC)c(/C=C/C(=O)OCC(=O)Nc2cccc(Oc3ccccc3)c2)c1 | 0.45% |
| S=C(NCCCNC(=S)Nc1ccccc1)Nc1ccccc1 | inactive |
| O=C1CN(C(=O)COC(=O)/C=C/c2ccc(OC(F)F)cc2)c2ccccc2N1 | inactive |
| CC(C)(C)c1ccc(C(=O)NCc2nnc(SCC(=O)N3CCCc4ccccc43)n2-c2ccccc2)cc1 | 5.59% |
| Cc1cccc(N2C(=O)C(Cc3ccccc3)NC2=S)c1 (configuration not stated) | inactive |
| CC1(C)CC(NC(=O)C(Cl)(Cl)Cl)CC(C)(C)N1 | inactive |
| Cc1ccc(OCC(=O)Nc2cccc(S(=O)(=O)N3CCCCC3)c2)c([N+](=O)[O-])n1 | 0.73% |
| O=C(CSc1nnc(-c2n[nH]c3ccccc23)n1-c1ccccc1)Nc1ccccc1Cl | 19% (active) |
| Cc1ccc(SCC(=O)NCc2ccncc2)cc1 | inactive |
| O=C(NCc1nnc(SCc2ccccc2)n1-c1ccc(F)cc1)C12CC3CC(CC(C3)C1)C2 | 15.9% (active) |
| Cc1ccc(-c2nc(N)sc2CC(=O)OCC(=O)NC2CCCC(C)C2C)cc1 (configuration not stated) | 0.74% |
| COc1cc2c(cc1OC)C(C)N(C(=O)c1ccc(Br)o1)CC2 (configuration not stated) | inactive |
| COc1ccc([C@@H]2[C@@H]3C(=O)N(C(C)(C)C)C(=O)[C@@H]3[C@]3(C)C(=O)N(c4ccc(C)cc4)C(=O)N23)cc1 | inactive |
| COc1ccc(Cc2nnc(NC(=O)CSc3ccc(C)cc3)s2)cc1 | 0.25% |
| CCn1cc([N+](=O)[O-])c(C(=O)N2N=C(c3ccc(OC)cc3OC)CC2c2ccccc2O)n1 (configuration not stated) | 0.7% |
| COc1cc(/C=C/C(=O)Nc2nnc(CC(C)C)s2)cc(OC)c1OC | 1.95% |
| Cc1onc(-c2c(F)cccc2Cl)c1C(=O)NC(=S)NC1CCSC1=O (configuration not stated) | 2.61% |
| COc1ccc(C(=O)OC(C)C(=O)Nc2cc(C(F)(F)F)ccc2Cl)c(OC)c1OC (configuration not stated) | 2.02% |
| CCn1c(SCC(=O)N/N=C/c2c[nH]c3ccccc23)nnc1-c1ccc(C(C)(C)C)cc1 | 14.2% (active) |
| CCc1cccc(CC)c1NC(=O)C1CN(S(=O)(=O)c2ccccc2)CCN1S(=O)(=O)c1ccccc1 (configuration not stated) | 1.21% |
| CCOC(=O)[C@H]1[C@H]2COc3ccccc3[C@@H]2N2C(=O)c3cc(C)ccc3NC(=O)[C@@]12C | 0.17% |
| O=C(c1cnn(C(=O)c2ccccc2)c1)c1ccccc1O | 2.51% |
| O=C(NNc1nc(-c2ccc(Cl)cc2)cs1)c1ccco1 | inactive |
| CNC(=S)N(CCc1ccc(OC)c(OC)c1)Cc1cc2c(C)cc(C)cc2[nH]c1=O | inactive |
| Cc1ccc(S(=O)(=O)N2CCC(=O)N(CCOCc3ccccc3)CC2)cc1 | 0.27% |

| Structure (SMILES) | CPE inhibition |
| --- | --- |
| COc1cccc(C(=O)NC(=S)Nc2ccc(N(C)C)cc2)c1 | inactive |
| CCN(CC)S(=O)(=O)c1ccc(C)c(NC(=S)NNC(=O)C2CC2)c1 | 0.73% |
| COCCNC(=S)N/N=C(\C)c1ccc2cc(OC)ccc2c1 | 0.1% |
| O=C1c2ccccc2NC(c2ccc(-c3cccc([N+](=O)[O-])c3)o2)N1O (configuration not stated) | 0.135% |
| Clc1ccc(C2[C@H]3CN(CC4CCCCC4)[C@H](c4ccccc4)C34CC2(c2ccccc2)C4)cn1 (some centres not stated) | 4.18% |
| Cc1ccc([N+](=O)[O-])cc1S(=O)(=O)N(C(=O)c1ccncc1)c1ccc2oc3c(c2c1)CCCC3 | 21.1% (active) |
| NS(=O)(=O)c1ccc(NC(=O)COC(=O)C2(c3ccc(F)cc3)CCCC2)cc1 | 0.475% |
| S=C(c1ccc(-c2ccccc2Cl)o1)N1CCCCC1 | 2.92% |
| Cn1c(SCC(=O)N2c3ccccc3Sc3ccccc32)nc2ccccc21 | 10.5% |
| O=S(=O)(NC1CCCCC1Nc1ccc(Cl)cc1)c1ccccc1 (configuration not stated) | 12.2% (active) |
| O=C(Nc1cccc(C(F)(F)F)c1)C(Sc1ncnc2ccccc12)c1ccccc1 (configuration not stated) | 2.71% |
| Cc1ccc(C)c(Nc2ncnc(N)c2[N+](=O)[O-])c1 | 6.21% |
| CC(C)[C@H](NS(=O)(=O)c1ccccc1)C(=O)OCC(=O)Nc1ccccc1Sc1ccccc1 | 24.5% (active) |
| CSc1ccc(/C=C(\C#N)C(=O)NC2CCCCC2C)cc1 (configuration not stated) | 18.5% (active) |
| CCOc1ccc(NCc2nnc(SCC(=O)Nc3nc(-c4ccccc4)cs3)n2-c2ccccc2)cc1 | 0.01% |
| CNC(=S)N(Cc1cccs1)Cc1cc2cc(OC)c(OC)cc2[nH]c1=O | inactive |
| CC(C)CC(NC(=O)c1ccc(Cl)cc1)C(=O)OCc1cc([N+](=O)[O-])cc2c1OCOC2 (configuration not stated) | 1.44% |
| Cc1ccc(C(=O)c2ccccc2C(=O)OCC(=O)NCCc2ccc(Cl)cc2Cl)cc1 | 22.8% (active) |
| C/C(=N\NC(=O)CNc1cccc(C(F)(F)F)c1)c1cccc(Br)c1 | 7.08% |
| CCCCC[C@H]1CN(CCCC)C(=O)[C@@H]1CC(=O)NCc1ccccc1 | 3.67% |
| COc1cc(/C=C2\SC(N)=NC2=O)ccc1OCC(=O)Nc1ccc(C)cc1 | 1.51% |
| CCNC(=S)N/N=C(\C)c1cc2ccccc2o1 | 0.995% |
